The term AC50 denotes the midpoint of the concentration-response curve, whichever way the signal moves.

The structures appear in SMILES notation. Active and inactive are the calls of the source. Rule for the calls: active = hit-call score of the fitted dose curve at least 0.9, where 1 is the maximum; inactive = score below 0.9.

This is an account of results in PubChem BioAssay (EPA / NIEHS).

Test [1] in a line: ATG_M_61_CIS: Attagene CIS-FACTORIAL HepG2 Assay for M61 Transcription Factor (Internal Marker) (AID 2282937). The settings on record: HepG2 Attagene CIS-FACTORIAL M61 internal marker reporter; actives raise or lower the signal. The procedure, abridged: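 Endogenous transcription factor activity in HepG2 is read through transiently transfected cis-element reporter units. After 24 h dosing, RNA undergoes reverse transcription, PCR and primer extension with 6-FAM before capillary electrophoresis; DMSO-referenced bidirectional fit.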

Test [2] can be described thus: ATG_EGR_CIS: Attagene CIS-FACTORIAL HepG2 Assay for human Early Growth Response 1 (EGR1) (AID 2282938). The note with it: HepG2 Attagene CIS-FACTORIAL EGR reporter mRNA; actives raise or lower the signal. The procedure, abridged:
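Activity is taken as induction or loss of reporter mRNA versus DMSO, fitted bidirectionally. Transcripts from cis-regulated reporter units in transiently transfected HepG2 were measured after 24 h by RT-PCR with capillary electrophoresis.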

Test [3] is described as follows: ATG_M_19_CIS: Attagene CIS-FACTORIAL HepG2 Assay for M19 Transcription Factor (Internal Marker) (AID 2282939). The note with it: HepG2 Attagene CIS-FACTORIAL M19 internal marker reporter; actives raise or lower the signal. Summed up:
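Signals come from fluorescence of labelled reporter-specific PCR fragments resolved by capillary electrophoresis, following 24 h treatment of HepG2 cells transfected with cis-promoter reporter units; activity was fitted in both directions relative to DMSO.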

Test [4] is described as follows: ATG_Ets_CIS: Attagene CIS-FACTORIAL HepG2 Assay for human Erythroblast Transformation Specific (ETS) (AID 2282941). The note with it: HepG2 ETS cis-reporter transcription, actives raise or lower the signal. Summed up:
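HepG2 cells transiently transfected with cis-promoter reporter transcription units were dosed for 24 h; reporter mRNA was measured by RT-PCR, 6-FAM primer extension, HpaI digestion and capillary electrophoresis, with bidirectional fitting against DMSO baseline.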

Test [5] deals with Hepatocyte nuclear factor 3-beta (Homo sapiens) (UniProt Q9Y261). The test is described as follows: ATG_FoxA2_CIS: Attagene CIS-FACTORIAL HepG2 Assay for human Forkhead box A2 (FOXA2) (AID 2282942). The note with it: HepG2 cis-reporter transcription factor activity, 24 h; actives raise or lower the signal. Summed up: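 Reporter transcript induction is measured by fluorescence after capillary electrophoresis of RT-PCR products from HepG2 cells exposed 24 h. Cis-regulated reporter units report endogenous factor activity; curves fitted both directions against DMSO.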

A short description of test [6]: ATG_FoxO_CIS: Attagene CIS-FACTORIAL HepG2 Assay for human Forkhead box O (FoxO) (AID 2282943). The settings on record: HepG2 Attagene cis-reporter, FoxO element, mRNA; actives raise or lower the signal. Summed up: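 Values reflect reporter mRNA induction or loss in HepG2 cells 24 h post-dosing, fitted bidirectionally with DMSO as negative control and baseline. Detection used RT-PCR and fluorescence capillary electrophoresis.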

Test [7] in a line: ATG_GLI_CIS: Attagene CIS-FACTORIAL HepG2 Assay for human Zinc Finger Protein GLI1 (AID 2282945). The settings on record: HepG2, Attagene cis-factorial reporter mRNA, GLI element; actives raise or lower the signal. The procedure, abridged:
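HepG2 cells transiently transfected with cis-promoter multiplexed reporter units report endogenous transcription factor activity. After 24 h chemical exposure, reporter mRNA was quantified by RT-PCR, 6-FAM labelling, HpaI digestion and capillary electrophoresis, with bidirectional fitting against DMSO.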

A short description of test [8]: ATG_ISRE_CIS: Attagene CIS-FACTORIAL HepG2 Assay for human Interferon Regulatory Factor 1 (IRF1) binding to an Interferon-Stimulated Response Element (ISRE) (AID 2282948). The settings on record: HepG2 ISRE cis-reporter (Attagene), mRNA transcription readout; actives raise or lower the signal. The procedure, abridged: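 HepG2 cells transiently transfected with multiplexed cis-promoter reporter units; after 24 h compound exposure, reporter mRNA quantified by RT-PCR, FAM labelling, HpaI digestion and capillary electrophoresis. Bidirectional fit versus DMSO baseline.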

Test [9] can be described thus: ATG_M_32_CIS: Attagene CIS-FACTORIAL HepG2 Assay for M32 Transcription Factor (Internal Marker) (AID 2282949).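 Note: background control marker of the multiplexed CIS panel rather than a real target.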 The settings on record: HepG2 Attagene cis-factorial M32 reporter, mRNA; actives raise or lower the signal. The procedure, abridged:
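Fluorescent capillary electrophoresis peaks of HpaI-digested, FAM-labelled RT-PCR reporter products give the signal. Source: transiently transfected human liver HepG2 cells, 24 h after chemical dosing; bidirectional fitting against DMSO.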

The target in test [10] is Hypoxia-inducible factor 1-alpha (Homo sapiens) (UniProt Q16665). The test is described as follows: ATG_HIF1a_CIS: Attagene CIS-FACTORIAL HepG2 Assay for human Hypoxia Inducible Factor 1 (HIF1A) (AID 2282951). The settings on record: HepG2 Attagene cis-factorial HIF1a reporter transcription; actives raise or lower the signal. The procedure, abridged: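 Fluorescence intensity of capillary-separated, 6-FAM-labelled reporter amplicons gives mRNA induction in HepG2 cells carrying transfected cis-promoter reporter units; cells exposed 24 h, responses fitted up or down from DMSO.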

Test [11] has as its target Hepatocyte nuclear factor 6 (Homo sapiens) (UniProt Q9UBC0). The test is described as follows: ATG_HNF6_CIS: Attagene CIS-FACTORIAL HepG2 Assay for human Hepatocyte Nuclear Factor 6 (HNF6) (AID 2282952). The note with it: HepG2 Attagene cis-factorial HNF6 reporter transcription; actives raise or lower the signal. Summed up: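 HepG2 cells transiently transfected with cis-element-driven multiple reporter transcription units, dosed 24 h; reporter mRNA quantified by RT-PCR, FAM primer extension, HpaI digestion and capillary electrophoresis; bidirectional fit versus DMSO baseline.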

Test [12] is described as follows: ATG_MRE_CIS: Attagene CIS-FACTORIAL HepG2 Assay for human Metal Responsive Element (MRE) (AID 2282954). The settings on record: HepG2 MRE cis-reporter transcription, Attagene multiplex; actives raise or lower the signal. The procedure, abridged: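 Step one: transfect HepG2 with cis-regulated reporter units. Step two: dose 24 h. Step three: isolate RNA, RT-PCR, 6-FAM label, HpaI digest, capillary electrophoresis. Fit bidirectionally to DMSO.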

Test [13] has as its target Paired box protein Pax-6 (Homo sapiens) (UniProt P26367). The test is described as follows: ATG_Pax6_CIS: Attagene CIS-FACTORIAL HepG2 Assay for human Paired Box 6 (PAX6) (AID 2282956). The settings on record: HepG2 CIS-FACTORIAL PAX6 reporter transcription, RNA readout; actives raise or lower the signal. Summed up: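 HepG2 cells transiently transfected with multiplexed cis-promoter reporter units (endogenous TF activity) were dosed for 24 h. Reporter mRNA was quantified by RT-PCR, 6-FAM labeling, HpaI digestion and capillary electrophoresis; bidirectional fitting versus DMSO baseline.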

Test [14] can be described thus: ATG_GATA_CIS: Attagene CIS-FACTORIAL HepG2 Assay for human GATA Binding Protein (AID 2282944). The settings on record: HepG2 GATA cis-element reporter, Attagene multiplex mRNA; actives raise or lower the signal. The procedure, abridged:
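After transfecting HepG2 cells with multiple cis-regulated reporter units, chemicals are dosed for 24 h; isolated RNA undergoes RT-PCR and fluorescent labeling before capillary electrophoresis, with activity expressed against DMSO.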

Test [15] has as its target Bile acid receptor (Homo sapiens) (UniProt Q96RI1). The test is described as follows: ATG_IR1_CIS: Attagene CIS-FACTORIAL HepG2 Assay for human Nuclear Receptor Subfamily 1 Group H Member 4 (NR1H4), IR1 submotif (AID 2282946). The note with it: IR1 reporter transcription, actives raise or lower the signal. The procedure, abridged:
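Transient MRTU transfection, HepG2; 24 h dosing; RNA → RT-PCR → 6-FAM primer extension → HpaI digest → capillary electrophoresis fluorescence. Gain/loss of signal fitted relative to DMSO.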

The nature of test [16]: ATG_GRE_CIS: Attagene CIS-FACTORIAL HepG2 Assay for human Glucocorticoid Response Elements (GRE) (AID 2282947). The settings on record: HepG2 GRE cis-reporter, Attagene multiplex mRNA; actives raise or lower the signal. Summed up:
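Following 24 h chemical exposure of transiently transfected HepG2 cells, total RNA was reverse-transcribed and reporter cDNA amplified, fluorescently labelled and sized by capillary electrophoresis. Signal gain or loss was fitted relative to DMSO vehicle.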

Test [17] is described as follows: ATG_M_06_CIS: Attagene CIS-FACTORIAL HepG2 Assay for M06 Transcription Factor (Internal Marker) (AID 2282950). The settings on record: HepG2 Attagene CIS-FACTORIAL M06 internal marker reporter; actives raise or lower the signal. Summed up:
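HepG2 liver cells, 24 h exposure. Reporter transcripts from transfected cis-element constructs quantified by RT-PCR/capillary electrophoresis fluorescence. Bidirectional curve fit against DMSO.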

In test [18] the target is Heat shock factor protein 1 (Homo sapiens) (UniProt Q00613). Description: ATG_HSE_CIS: Attagene CIS-FACTORIAL HepG2 Assay for human Heat Shock Transcription Factor 1 (HSE) (AID 2282953). The note with it: HepG2 HSE cis-reporter, Attagene RNA transcription; actives raise or lower the signal. Summed up: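 Endogenous transcription factor activity captured via cis-promoter reporter units transfected into HepG2; treatment lasted 24 h. Fluorescence intensity of reporter fragments analysed with bidirectional curve fitting, DMSO baseline.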

Test [19] is described as follows: ATG_PBREM_CIS: Attagene CIS-FACTORIAL HepG2 Assay for human Phenobarbital-responsive Enhancer Module (PBREM) (AID 2282955). The note with it: HepG2 PBREM cis-reporter, Attagene multiplexed transcription; actives raise or lower the signal. Summed up:
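Cells were transfected with cis-element reporter units and treated for 24 h, after which RNA was extracted and reporter transcripts measured by RT-PCR and capillary electrophoresis.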

Chain of Hypoxia-inducible factor 1-alpha (Homo sapiens) (Q16665 whole entry, looked up): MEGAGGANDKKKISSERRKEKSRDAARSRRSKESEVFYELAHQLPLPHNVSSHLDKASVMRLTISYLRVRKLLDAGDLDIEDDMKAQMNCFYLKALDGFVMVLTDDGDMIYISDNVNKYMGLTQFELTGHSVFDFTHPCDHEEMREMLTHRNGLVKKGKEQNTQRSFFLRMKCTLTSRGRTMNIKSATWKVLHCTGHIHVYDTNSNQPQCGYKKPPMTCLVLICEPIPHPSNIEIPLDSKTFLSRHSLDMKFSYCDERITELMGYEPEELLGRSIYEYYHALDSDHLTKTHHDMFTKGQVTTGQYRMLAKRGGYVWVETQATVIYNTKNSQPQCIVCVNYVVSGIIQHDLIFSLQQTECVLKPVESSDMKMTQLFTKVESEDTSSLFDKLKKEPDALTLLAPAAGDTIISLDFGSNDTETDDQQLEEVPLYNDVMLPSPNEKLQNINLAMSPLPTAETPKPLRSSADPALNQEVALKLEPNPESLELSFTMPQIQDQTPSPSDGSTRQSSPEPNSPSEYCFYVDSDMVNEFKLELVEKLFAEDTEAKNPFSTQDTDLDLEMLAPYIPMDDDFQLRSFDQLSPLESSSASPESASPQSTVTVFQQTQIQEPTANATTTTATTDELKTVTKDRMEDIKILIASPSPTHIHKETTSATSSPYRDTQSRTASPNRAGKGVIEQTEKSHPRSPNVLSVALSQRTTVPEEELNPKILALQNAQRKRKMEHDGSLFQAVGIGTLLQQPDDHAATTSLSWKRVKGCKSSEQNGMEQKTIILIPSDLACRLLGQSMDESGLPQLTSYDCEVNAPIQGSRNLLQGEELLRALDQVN
Chain of Paired box protein Pax-6 (Homo sapiens) (P26367 whole entry, looked up): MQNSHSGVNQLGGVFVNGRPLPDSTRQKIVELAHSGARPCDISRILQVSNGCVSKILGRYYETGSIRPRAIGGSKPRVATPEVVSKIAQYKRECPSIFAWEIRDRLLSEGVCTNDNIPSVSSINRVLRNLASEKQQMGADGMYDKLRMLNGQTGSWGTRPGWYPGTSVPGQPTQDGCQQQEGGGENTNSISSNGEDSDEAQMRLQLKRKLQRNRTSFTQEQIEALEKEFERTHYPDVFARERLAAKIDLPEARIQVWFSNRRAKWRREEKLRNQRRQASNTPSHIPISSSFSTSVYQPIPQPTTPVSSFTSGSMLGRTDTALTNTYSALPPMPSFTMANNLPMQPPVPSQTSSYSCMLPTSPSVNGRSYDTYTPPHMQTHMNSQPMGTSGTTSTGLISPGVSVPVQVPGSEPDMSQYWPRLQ
Chain of Bile acid receptor (Homo sapiens) (Q96RI1 whole entry, looked up): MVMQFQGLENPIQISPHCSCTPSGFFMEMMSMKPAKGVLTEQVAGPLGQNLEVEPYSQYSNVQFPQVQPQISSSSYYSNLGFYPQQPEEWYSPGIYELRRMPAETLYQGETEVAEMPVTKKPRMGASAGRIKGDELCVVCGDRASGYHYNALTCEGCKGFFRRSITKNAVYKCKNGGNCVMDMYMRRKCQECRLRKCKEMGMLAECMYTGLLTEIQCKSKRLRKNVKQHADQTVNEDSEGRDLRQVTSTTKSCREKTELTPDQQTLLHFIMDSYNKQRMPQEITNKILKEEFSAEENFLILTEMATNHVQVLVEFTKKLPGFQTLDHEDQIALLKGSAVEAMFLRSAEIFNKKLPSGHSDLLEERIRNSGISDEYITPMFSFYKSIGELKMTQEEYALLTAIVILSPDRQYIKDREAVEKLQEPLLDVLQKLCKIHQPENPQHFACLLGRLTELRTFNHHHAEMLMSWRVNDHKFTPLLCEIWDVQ
Chain of Hepatocyte nuclear factor 3-beta (Homo sapiens) (Q9Y261 whole entry, looked up): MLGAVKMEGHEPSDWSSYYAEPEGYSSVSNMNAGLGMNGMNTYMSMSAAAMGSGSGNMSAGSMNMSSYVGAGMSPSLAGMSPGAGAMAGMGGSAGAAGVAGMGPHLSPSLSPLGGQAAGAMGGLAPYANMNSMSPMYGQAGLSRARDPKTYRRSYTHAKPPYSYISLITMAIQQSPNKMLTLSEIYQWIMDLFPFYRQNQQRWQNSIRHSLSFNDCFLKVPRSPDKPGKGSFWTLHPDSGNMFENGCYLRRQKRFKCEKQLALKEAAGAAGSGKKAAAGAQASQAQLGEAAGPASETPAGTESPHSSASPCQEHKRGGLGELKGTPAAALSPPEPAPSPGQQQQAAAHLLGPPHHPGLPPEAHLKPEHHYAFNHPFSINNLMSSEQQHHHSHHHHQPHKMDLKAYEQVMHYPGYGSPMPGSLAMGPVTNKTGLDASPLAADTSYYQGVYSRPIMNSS
Chain of Hepatocyte nuclear factor 6 (Homo sapiens) (Q9UBC0 whole entry, looked up): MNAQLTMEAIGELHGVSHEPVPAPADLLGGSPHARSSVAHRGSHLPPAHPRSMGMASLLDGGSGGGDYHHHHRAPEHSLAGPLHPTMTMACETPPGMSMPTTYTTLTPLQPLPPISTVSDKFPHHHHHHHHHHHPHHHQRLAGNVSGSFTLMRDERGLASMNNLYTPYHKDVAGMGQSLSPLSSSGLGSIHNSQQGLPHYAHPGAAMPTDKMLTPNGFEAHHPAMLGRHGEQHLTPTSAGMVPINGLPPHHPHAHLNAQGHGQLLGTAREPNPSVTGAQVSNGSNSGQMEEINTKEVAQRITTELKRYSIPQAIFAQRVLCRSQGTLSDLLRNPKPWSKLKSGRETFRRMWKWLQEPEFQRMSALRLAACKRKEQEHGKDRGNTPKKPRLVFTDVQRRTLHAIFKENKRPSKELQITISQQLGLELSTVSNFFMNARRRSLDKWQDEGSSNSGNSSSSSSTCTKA
Chain of Heat shock factor protein 1 (Homo sapiens) (Q00613 whole entry, looked up, the tested form may be a part): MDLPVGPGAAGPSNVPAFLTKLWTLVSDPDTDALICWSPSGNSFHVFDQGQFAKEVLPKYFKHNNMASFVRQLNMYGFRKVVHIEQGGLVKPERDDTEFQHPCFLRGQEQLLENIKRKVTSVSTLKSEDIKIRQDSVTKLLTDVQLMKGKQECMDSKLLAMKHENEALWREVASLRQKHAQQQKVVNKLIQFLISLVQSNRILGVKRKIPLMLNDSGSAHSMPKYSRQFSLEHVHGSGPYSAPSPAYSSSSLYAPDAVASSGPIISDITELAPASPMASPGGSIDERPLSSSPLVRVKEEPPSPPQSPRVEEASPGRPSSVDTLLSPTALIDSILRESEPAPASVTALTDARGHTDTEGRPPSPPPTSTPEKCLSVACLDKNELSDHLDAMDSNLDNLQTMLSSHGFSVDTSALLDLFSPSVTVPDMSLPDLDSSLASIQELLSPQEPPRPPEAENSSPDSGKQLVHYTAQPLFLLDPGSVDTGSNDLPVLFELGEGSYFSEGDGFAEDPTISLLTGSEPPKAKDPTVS

Turning to `Cc1cc(C)cc(C)c1`, the call in [1], in [2], in test [3], in test [4], in test [5] and in test [6] was inactive. Further, the result in test [7], in [8], in [9], in [10], in [11] and in [12] was inactive. Besides, in [13], the molecule was called inactive.

`CN(C)[C@@H]1C(=O)C(C(N)=O)=C(O)[C@@]2(O)C(=O)C3=C(O)c4c(O)ccc(Cl)c4[C@@](C)(O)[C@H]3C[C@@H]12`: the molecule was called inactive in test [1], in test [2], in test [3], in test [4], in test [5] and in test [14]. The result in test [7], in test [15], in test [16], in [8], in test [9] and in test [17] was inactive. For the same molecule, the result in test [10], in test [11], in test [18], in [12], in test [19] and in test [13] was inactive.

For the molecule `CCCCCCCCBr`, the result in test [1], in test [2], in test [3], in test [4], in test [5] and in test [6] was inactive. Also, the molecule was classed as inactive in [7], in test [15], in test [16], in test [8], in [9] and in [17]. Further, the molecule was called inactive in test [10], in test [11], in test [18], in test [12], in [19] and in [13].

`CN(C)C(=S)S`: the molecule was called inactive in test [1], in [2], in [3], in test [4], in test [5] and in [6]. Also, the molecule was called inactive in test [14], in test [7], in test [8], in [9], in test [17] and in test [10]. The outcome in test [11], in test [18], in test [12] and in [13] was inactive.

Take `CCOP(=S)(OCC)O/N=C(\C#N)c1ccccc1`: the result in test [1], in test [2], in test [3], in test [5], in [6] and in [14] was inactive. For the same molecule, the molecule was called inactive in test [7], in test [15], in test [16], in test [8], in [9] and in test [17]. Moreover, the molecule was classed as inactive in test [11], in test [18], in test [12] and in [13]. In addition, in test [10], the AC50 is 67.2 µM (active).

Consider `O=[N+]([O-])c1ccccc1O`, for which the call in test [1], in [2], in test [3], in test [4], in test [5] and in test [6] was inactive. The molecule was classed as inactive in test [14], in test [7], in test [16], in test [9], in [17] and in test [10]. Also, the call in [11], in test [18], in [12], in test [19] and in test [13] was inactive.

Turning to `CC[N+](CC)(CC)CC`, the result in [1], in test [2], in [3], in [5], in test [6] and in test [14] was inactive. The molecule was classed as inactive in test [7], in test [16], in test [9], in test [17], in test [10] and in test [11]. Besides, the molecule was classed as inactive in test [18], in test [12], in test [19] and in [13].

For `c1ccc2c(c1)Oc1ccccc1O2`, the molecule was called inactive in test [1], in test [2], in test [3], in test [4], in [5] and in test [14]. In addition, the outcome in [7], in test [15], in test [16], in test [8], in test [9] and in test [17] was inactive. Also, the molecule was classed as inactive in [10], in [11], in test [18], in test [12], in test [19] and in test [13].
